PubChem BioAssay (NCATS)
Inconclusive results are not listed. The source made the active and inactive calls. Calls follow the shape of the dose curve; as a rule, active = well fitted curve in the direction sought with a large enough effect in the signal ratio (not every such curve was filed as active); inconclusive = small, poorly fitted or top-dose-only effect, or effect the other way, or a change in a side signal; inactive = no such curve, though single readings can be large or run the other way; the % refers to the signal ratio.

The compounds below were run against Tyrosine-protein phosphatase non-receptor type substrate 1 (Homo sapiens) + Leukocyte surface antigen CD47 (Homo sapiens) (UniProt P78324+Q08722) (assay: CD47-SIRPalpha protein protein interaction - HTRF assay qHTS validation (AID 1347058)). Details: TR-FRET HTRF CD47-His / biotin-SIRPalpha binding, ratio 665/615; series mostly up to 38.3 µM.
Outline: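 Soluble extracellular domains (6His-CD47, Avi-tag-biotinylated SIRPalpha) in PBS pH 7.4 with 0.05% IGEPAL CA-630. Compounds were preincubated 30 min at RT with CD47 and anti-His-Eu, then SIRPalpha and SAV-XL665 were added. TR-FRET 665/615 ratio.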

Sequence of Tyrosine-protein phosphatase non-receptor type substrate 1 (Homo sapiens) + Leukocyte surface antigen CD47 (Homo sapiens) (P78324 whole entry, looked up, the tested form may be a part): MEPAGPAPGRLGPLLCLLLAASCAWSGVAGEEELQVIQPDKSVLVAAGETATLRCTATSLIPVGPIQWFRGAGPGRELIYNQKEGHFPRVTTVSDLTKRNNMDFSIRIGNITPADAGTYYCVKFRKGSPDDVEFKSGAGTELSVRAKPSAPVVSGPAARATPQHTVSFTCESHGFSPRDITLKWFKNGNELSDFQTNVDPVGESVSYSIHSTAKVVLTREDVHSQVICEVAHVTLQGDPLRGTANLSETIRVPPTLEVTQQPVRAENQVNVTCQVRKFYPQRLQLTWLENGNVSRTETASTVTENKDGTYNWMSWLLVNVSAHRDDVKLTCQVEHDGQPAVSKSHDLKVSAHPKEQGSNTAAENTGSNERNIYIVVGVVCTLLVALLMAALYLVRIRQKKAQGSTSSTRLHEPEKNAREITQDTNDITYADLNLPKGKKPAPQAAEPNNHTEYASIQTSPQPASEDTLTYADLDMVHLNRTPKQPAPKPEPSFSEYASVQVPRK
Sequence of Tyrosine-protein phosphatase non-receptor type substrate 1 (Homo sapiens) + Leukocyte surface antigen CD47 (Homo sapiens) (Q08722 whole entry, looked up, the tested form may be a part): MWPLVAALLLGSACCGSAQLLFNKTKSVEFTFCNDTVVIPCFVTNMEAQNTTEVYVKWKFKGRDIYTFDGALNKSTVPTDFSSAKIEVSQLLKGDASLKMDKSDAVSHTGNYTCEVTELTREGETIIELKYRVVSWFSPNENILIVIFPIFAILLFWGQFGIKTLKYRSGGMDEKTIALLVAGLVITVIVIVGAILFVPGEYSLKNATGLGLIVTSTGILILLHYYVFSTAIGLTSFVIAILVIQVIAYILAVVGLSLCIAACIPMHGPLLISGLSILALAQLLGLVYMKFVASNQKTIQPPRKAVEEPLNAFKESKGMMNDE

Compound | outcome
O=C(O)C1=CCCNC1 | inactive
CC(C)C[C@H](NC(=O)[C@H](O)[C@H](N)Cc1ccccc1)C(=O)O | inactive
Cc1nc2n(c(=O)c1CCN1CCC(c3noc4cc(F)ccc34)CC1)CCCC2O (configuration not stated) | inactive
CC1CNCCN1S(=O)(=O)c1cccc2cnccc12 (configuration not stated) | inactive
O=C(O)C1CCNCC1 | inactive
NCCCCN | inactive
NC1(C(=O)O)CC1 | inactive
CN1CC(O)C(O)C(O)C1CO (configuration not stated) | inactive
CCCCCCCCCC(=O)NC(CN1CCOCC1)[C@H](O)c1ccccc1 (some centres not stated) | inactive
CCCCCCN(CCCCCC)C(=O)Cc1c(-c2ccc(F)cc2)[nH]c2ccccc12 | inactive
O=c1[nH]c2cc(Cl)ccc2c(O)c1-c1ccc(Oc2ccccc2)cc1 | inactive
Cc1cccc(C(=O)NCN2CCN(c3ccccc3C#N)CC2)c1 | inactive
O=c1[nH]c2ccccc2c2ccccc12 | inactive
Cc1cc(Cn2cnc3c2C[C@@H](C(=O)O)N(C(=O)C(c2ccccc2)c2ccccc2)C3)ccc1N | inactive
NCCCNCCCCNCCCN | inactive
CC(C)[C@@H]1CC[C@@H](C)C[C@@H]1P(=O)(c1ccccc1)c1ccccc1 | inactive
CCN(CC)CCOC(=O)c1cc(Cl)c(N)cc1OC | inactive
[N-]=[N+]=Nc1ccc(C(=O)CSC[C@H](NC(=O)CC[C@H](N)C(=O)O)C(=O)NCC(=O)O)cc1 | inactive
Cc1ccccc1/C=C/C1=NCCN1 | inactive
NC(N)=NC(N)=Nc1ccccc1 | inactive
Cn1c(=O)c2c(nc(/C=C/c3cccc(Cl)c3)n2C)n(C)c1=O | inactive
Nc1ncnc2c1nc(Sc1ccc(Cl)cc1)n2[C@H]1OC2COP(=O)(O)O[C@@H]2C1O (some centres not stated) | inactive
